# Rows were chosen to be rich in hits. Some 21% of all compounds tested hit in one or more screens of this group.
# Shiga inhibitor = inhibitors of Shiga toxin in Vero cells. inhibition, % at 38.7 µM. Vero cells, Shiga toxin protein synthesis inhibition reporter. AID 2315. actives 9.2% (n = 290,000); in the data active = inhibition mostly above about 28%, no sharp cut-off; inactive = mostly below about 43%; note: 0% is about no effect
# Pf growth 48h = P. falciparum growth inhibition at 48 hours (one generation); actives 5.9% (n = 310,000); AID 504832; Potency, µM (top dose mostly 28.7 µM), inactives show at the top dose activity change, negative = inhibition, actives largely listed as inhibitors; P. falciparum luciferase growth in erythrocytes, 48 h; note: potency is the fitted concentration of half-maximal effect; % is set by controls: 0 for no effect and ±100 for the full control effect
#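 Luciferase-expressing parasites in RBCs, 2% Hct / 0.1% parasitemia final; RPMI 1640 + 0.5% Albumax; 37 C, 5% CO2, one generation; luminescence read-out, lower signal = inhibition.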
# Cycloheximide cs = affects cycloheximide protein synthesis inhibition readout, counter-screen. max response, %. actives 12% (n = 300,000). cell reporter, cycloheximide protein synthesis inhibition counterscreen; in the data active = max response mostly above about 13%, no sharp cut-off; inactive = mostly below about 14%; note: read at 38.3 µM for the half of the compounds with a filed dose; 0% is about no effect
# NS1 inh = blocks influenza NS1 protein function; Potency, µM (highest dose often 46.1 µM), inactives show at the highest dose activity, positive = more growth; actives 0.4% (n = 270,000); calls by dose curve; note: potency is the fitted concentration of half-maximal effect; actives are rising curves; nearly all actives have a fitted effect of over 50% in size
#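 S. cerevisiae expressing influenza A NS1, grown in glucose, washed, then diluted 1:100 into pH 6.0 -URA galactose medium with 23 nl compound. Growth recovery read as OD600; NS1-free strain serves as control.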
# Pf growth 96h = P. falciparum growth inhibition at 96 hour, primary screen for plastid delayed-death inhibitors; P. falciparum luciferase reporter growth, 96 h; Potency, µM (highest dose often 28.7 µM), inactives show at the top dose activity change, negative = inhibition, actives largely listed as inhibitors; actives 6.9% (n = 320,000); AID 504834; note: potency is the fitted concentration of half-maximal effect; % is set by controls: 0 for no effect and ±100 for the full control effect
#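 Readout is luminescence from an integrated firefly luciferase in P. falciparum. Red cells, 2% hematocrit and 0.05% parasitemia final, were cultured with compound through two parasite generations (96 hours) at 37 C, 5% CO2.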
# * hit, by the source's call; i = inactive; ? = inconclusive; nt = no result given; [ ] = another dose, or the depositor's remark. Unless noted, calls come from the whole dose curve; as a rule, active = well fitted inhibition curve with a large enough effect; inconclusive = small, poorly fitted or top-dose-only effect, or another doubt; inactive = no such curve, though single readings can be large or run the other way.
SMILES,Shiga inhibitor,Pf growth 48h,Cycloheximide cs,NS1 inh,Pf growth 96h
O=C(NCc1ccccn1)c1cccc([N+](=O)[O-])c1,-2,?,-2,-9%,?
Cc1ccc(N2CCN(C(=O)c3nn(C)c4c3CS(=O)(=O)c3ccccc3-4)CC2)c(C)c1,-8,1%,4,-3%,37%
O=C(Nc1ccc(S(=O)(=O)Nc2ccccn2)cc1)c1ccc(Cl)cc1Cl,-1,?,-7,22%,82%
CCn1c2ccccc2c2cc(/C=N/n3cn[nH]c3=S)ccc21,-8,?,1,-126%,8.3µM*
CCN1CCN(c2oc(COc3ccc(-c4ccccc4)cc3)nc2C#N)CC1,2,?,20*,nt,?
CCn1c(SCc2ccccc2)nc2c1c(=O)[nH]c(=O)n2C,-20,-19%,1,-2%,-21%
Cc1c(C(=O)N2CCCCC2)oc2ccc(S(=O)(=O)N3CC(C)CC(C)C3)cc12 (centres undefined),-7,?,-5,-35%,12µM*
CC(=O)Nc1c(-c2ccc3ccccc3c2)nc2ccccn12,104*,-12%[0.00184 µM],21*,0%,149%
O=C(CSCc1ccccc1Br)N/N=C/c1ccccc1C(=O)O,11,-8%,1,-2%,-18%
Cc1ccc(/C=C2/C(=O)c3ccc(C(=O)O)cc3C2=O)o1,-9,28%,-1,0%,8.3µM*
O=C(COC(=O)CN=C1NS(=O)(=O)c2ccccc21)Nc1ccccc1OC(F)F,-9,0%,5,nt,8%
CCN(C(=O)c1cc2cccc(OC)c2oc1=O)C1CCCCC1,-4,?,-2,1%,1.5µM*
CC(C)(C)Cc1nc(-c2ccccn2)no1,76*,140%,34*,-12%,4%
COc1cccc(-c2nnc(NC(=O)c3ccco3)s2)c1,96*,87%,32*,-21%,-22%
COc1ccc(NC2=C(NCCO)C(=O)c3ccccc3C2=O)cc1,81*,7.4µM*,53*,-2%,?
O=C(OCCOc1ccc(Br)cc1)c1ccc(Cl)nc1,-7,11%,-2,nt,26%
O=C(c1ccccc1)N1CCN(C(=O)C2CC2)CC1,-8,9%,-5,11%,19%
COc1ccc2nc3sc(C(=O)NCCCN4CCc5ccccc5C4)cc3cc2c1,38,?,28*,2%,35%
COc1cc(C(=S)N2CCOCC2)ccc1OC(=O)/C=C/c1ccco1,23,9%,20*,nt,?
CCOC(=O)C1=C(C)OC(N)=C(C#N)C1c1cc2ccccc2nc1N1CCCCC1 (centres undefined),-11,-12%,-2,1%,1.3µM*
Cc1cccc(C)c1Nc1nnc(SCc2nc3ccccc3s2)s1,69,110%,50*,14%,0%
COc1ccc(OC)c(/C=C/c2nc3ccccc3[nH]c2=O)c1,-3,-19%,-3,-7%,-2%
COc1ccc(CNC(=O)/C=C/c2cc([N+](=O)[O-])ccc2OC(F)F)cc1OC,-3,nt,-3,3%,?
CCOC(=O)c1ccccc1-c1cn2cc(Cl)ccc2n1,52,?,15,nt,38%
O=C(NCCNc1ccc2ccccc2c1)c1cccn2c(=O)c3sccc3nc12,22,?,-1,nt,1.9µM*
SMILES,Shiga inhibitor,Pf growth 48h,Cycloheximide cs,NS1 inh,Pf growth 96h
NC(=O)c1ccsc1NC(=O)COC(=O)C1CC2CCCC(C1)C2=O (centres undefined),5,0%,14*,3%,11%
CN(CCc1ccccn1)C(=O)c1cccnc1Oc1ccccc1,6,0%,-2,2%,6%
O=C(COC(=O)C1CCN(S(=O)(=O)c2ccccc2)CC1)NC(=O)c1ccc(OC(F)F)cc1,-8,-9%,-3,16%,-13%
FC(F)(F)c1cc(Nc2ccccc2)nc(-c2ccccn2)n1,-7,2.9µM*,2,-6%,?
CCN(CC(=O)Nc1ccc2c(c1)OCO2)Cc1nc2ccccc2c(=O)[nH]1,-12,?,11,-5%,?
Cc1ccnc(NC(=O)C2CC(=O)N(Cc3ccccc3)C2)c1 (centres undefined),nt,193%,nt,nt,188%
CCN(CC1CCCO1)C(=O)c1cc(COc2cc(C)c(Cl)c(C)c2)on1 (centres undefined),73*,2%,44*,-29%,12µM*

# High-throughput results from PubChem.
